Screening results as filed in PubChem BioAssay.
Compounds with a hit are over-represented: about 2.3% of the library has one in this group of screens.
HTT cytoprotect: protects HTT-Q103 PC12 cells, measured by ATP | PC12 HTT-Q103 induced, cytoprotection, ATP luminescence, 40 h | Potency, µM (top dose mostly 56.4 µM), inactives show cytoprotection (ATP increase), hits mostly activators | 230,000 compounds, 0.14% hits | AID 1471; note: potency is the fitted concentration of half-maximal effect; % of control where 0% means no effect; nearly all actives have a fitted effect of over 45% in size
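Stable PC12 Q103-GFP cells in serum-supplemented, phenol red-free DMEM; induction by tebufenozide at 100 nM final; compound dose series; cell viability quantified luminescently from ATP.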
HTT aggregate: reduces HttQ103-GFP aggregates in PC12 cells; PC12 HttQ103-GFP aggregates, Acumen cytometry, 40 h; Potency, µM (doses to about 46.1 µM), for the others: top-dose activity change, negative = inhibition, most hits filed as inhibitors; 220,000 compounds, 1.1% hits; AID 1688; note: potency is the fitted concentration of half-maximal effect; % is set by controls: 0 for no effect and ±100 for the full control effect; nearly all actives have a fitted effect of over 60% in size
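Compounds (qHTS titration) were added to PC12 cells expressing an ecdysone-driven HTT exon 1 Q103–GFP fusion after induction with 100 nM tebufenozide. Aggregate formation was measured as GFP objects in cell lysates.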
JMJD2E inh: blocks human JMJD2E demethylase activity | B2RXH2 | JMJD2E catalytic domain, FDH-coupled NADH fluorescence (FDH is formaldehyde dehydrogenase) | Potency, µM (titrated, usually from 57.1 µM), without a hit: at the highest dose activity change, negative = inhibition, most hits filed as inhibitors | 230,000 compounds, 1.6% hits | AID 2147; active = well fitted inhibition curve with a large enough effect, not every such curve was filed as active; inconclusive = small, poorly fitted or top-dose-only effect, or another doubt; inactive = no such curve, though single readings can be large or run the other way;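 note: potency is the fitted concentration of half-maximal effect; 0% = wells with enzyme and -100% = buffer wells without enzyme; nearly all actives have a fitted effect of over 50% in size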
Target sequence (B2RXH2 1-337 limits assumed): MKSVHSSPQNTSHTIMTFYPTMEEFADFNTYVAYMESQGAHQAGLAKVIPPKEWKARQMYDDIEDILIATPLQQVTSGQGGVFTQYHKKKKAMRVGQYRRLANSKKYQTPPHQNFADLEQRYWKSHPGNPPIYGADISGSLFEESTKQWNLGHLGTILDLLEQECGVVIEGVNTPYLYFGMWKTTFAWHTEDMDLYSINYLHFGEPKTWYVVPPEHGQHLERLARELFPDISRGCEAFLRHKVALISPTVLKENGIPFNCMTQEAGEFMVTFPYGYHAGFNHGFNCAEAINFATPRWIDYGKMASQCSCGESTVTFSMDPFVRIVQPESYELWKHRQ
GoLoco inh red: blocks human Gai1 binding to RGS12 GoLoco peptide, red readout; P63096; Gai1:RGS12 GoLoco peptide FP, rhodamine, 10 min; Potency, µM (highest dose often 61.6 µM), without a hit: at the highest dose activity, negative = inhibition, most hits filed as inhibitors; 230,000 compounds, 0.44% hits; AID 880; active = well fitted inhibition curve with a large enough effect, not every such curve was filed as active; inactive = no such curve, though single readings can be large or run the other way; note: potency is the fitted concentration of half-maximal effect; % is set by controls: 0 for no effect and ±100 for the full control effect; nearly all actives have a fitted effect of over 30% in size
Target sequence (P63096 whole entry, looked up): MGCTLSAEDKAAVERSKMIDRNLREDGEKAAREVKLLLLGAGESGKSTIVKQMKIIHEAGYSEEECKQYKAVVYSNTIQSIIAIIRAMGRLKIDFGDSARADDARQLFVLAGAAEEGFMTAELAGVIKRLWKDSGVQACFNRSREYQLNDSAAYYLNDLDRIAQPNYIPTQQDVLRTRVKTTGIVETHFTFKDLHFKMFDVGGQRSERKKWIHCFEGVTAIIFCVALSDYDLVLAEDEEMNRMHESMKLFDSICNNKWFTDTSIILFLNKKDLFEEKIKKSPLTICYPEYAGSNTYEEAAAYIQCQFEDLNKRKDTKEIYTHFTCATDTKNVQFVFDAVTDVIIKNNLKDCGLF
Coupling enz: coupling enzyme interference in Giardia aldolase counter-screen; coupling enzyme system counterscreen, AmpLite Red fluorescence; activity change, negative = inhibition, % at 58.2 µM, hits read low; 290,000 compounds, 0.67% hits; AID 2472; in the data active = activity change below about -30%; note: % is set by controls: 0 for no effect and ±100 for the full control effect
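Fluorescence at 525 nm excitation and 598 nm emission measured inhibition of the coupled detection system without aldolase. Compounds (at 57.5 uM final) were preincubated 10 min at room temperature with coupling enzyme reagent before a 20 min substrate/AmpLite Red step.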
VDR inhibitor: blocks the human vitamin D receptor; VDR-SRC2-3 peptide fluorescence polarization, 2 h; Potency, µM, inactives show max response, negative = inhibition, most hits filed as inhibitors; P11473; 400,000 compounds, 0.93% hits; note: potency is the fitted concentration of half-maximal effect; % is set by controls: 0 for no effect and ±100 for the full control effect
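Signal is fluorescence polarization, reporting how far test compounds block the interaction of VDR with the SRC2-3 coregulator peptide after a 2 h room-temperature incubation.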
An asterisk follows results filed as active; ? = inconclusive; . = not tested or not shown; [ ] = remark or other dose. Unless noted, calls come from the whole dose curve; as a rule, active = well fitted curve in the direction sought with a large enough effect; inconclusive = small, poorly fitted or top-dose-only effect, or another doubt; inactive = no such curve, though single readings can be large; an effect the other way counts as inactive or inconclusive.

SMILES | HTT cytoprotect | HTT aggregate | JMJD2E inh | GoLoco inh red | Coupling enz | VDR inhibitor
Cc1oc2c(cc(NS(=O)(=O)c3ccc(F)cc3)c3ccccc32)c1C(=O)O | . | . | . | . | -31* | -15%
Cc1nc2[nH]c(=S)[nH]c(=O)c2nc1C | . | . | . | . | . | -18%
COC(=O)c1ccccc1Oc1cc(C(F)(F)F)nc(-c2ccccn2)n1 | . | . | . | . | . | 7%
C=C1c2cccc(O)c2C(O)=C2C(=O)[C@]3(O)C(O)=C(C(N)=O)C(=O)[C@@H](N(C)C)[C@@H]3[C@@H](O)[C@H]12 | 24%[10 µM] | 7%[9.22 µM] | ? | -45% | -2 | -7%
CCCCOc1ccc(C(=O)NCC(c2ccc(Cl)cc2)N2CCOCC2)cc1 (centres undefined) | . | . | . | . | . | 18%
O=C(Nc1ccc(N2CCN(C(=O)c3ccccc3)CC2)c(Cl)c1)c1ccco1 | -22% | 22µM* | 1% | 6% | 2 | 14%
CCCCC1=CC2=CC(=O)C(C)(OC(=O)CCc3ccccc3)C(=O)C2=CO1 (centres undefined) | ? | 1%[9.22 µM] | -4% | -35% | 2 | -1%
Cc1cccc(C(=O)Nc2scc(-c3ccc(Br)cc3)c2C(=O)O)c1 | . | . | . | . | . | -5%
Cc1nc2ccccn2c1C(=O)N=Nc1c(O)n(CCC(C)C)c2ccccc12 | 14%[10 µM] | 35µM* | 15% | 2% | -3 | -4%
CCN(CC)c1ccc(/C=N/NC(=O)c2ccoc2C)c(O)c1 | -86%[10 µM] | ? | 11µM* | 4% | -3 | -21%
CCOC(=O)CNc1ccc2c(c1)OCO2 | -13%[0.074 µM] | -4% | ? | -2% | -38* | -6%
O=c1c2c([N+](=O)[O-])cc([N+](=O)[O-])cc2nc2ccccn12 | . | . | . | . | 0 | -16%
CCCCN1C(=O)/C(=C2/Sc3ccccc3N2C)S/C1=N\c1ncn[nH]1 | -65%[10 µM] | -13%[9.22 µM] | 2% | 15% | 1 | -11%
O=C(Nc1ccccc1C(=O)O)c1ccc(NC(=O)c2ccc(Br)o2)cc1 | 2.2µM* | 10%[1.84 µM] | 1% | 14% | -9 | 4%
COc1ccc(CNc2ccnc(-c3c(C)noc3C)n2)c(OC)c1 | -41% | . | . | -4% | -1 | -27%
CC(C)Cn1c(=O)c(C(=O)NCc2ccccn2)c(O)c2ccccc21 | -23%[10 µM] | 7.9µM* | -17% | -6% | 6 | -3%
O=C(O)c1ccc(N=NNc2cccc([N+](=O)[O-])c2)cc1 | -44% | 5% | -5% | 12% | 8 | 4%
Cc1cc(C(=O)CSc2nnnn2C)c(C)n1-c1ccc2c(c1)OCCO2 | 19% | -18% | -5% | 21% | -45* | -9%
CCN(c1ccc(NC(=O)COC(=O)c2cccs2)cc1)C(C)C | -17% | -14%[9.22 µM] | -1% | -19% | 2 | 1%
COc1ccc(CNC(=O)C[C@H]2C[C@H](C(=O)N3CCCCC3)[C@@]3(CCc4ccccc4)c4[nH]c5cc(-c6ccco6)ccc5c4CCN3C2=O)cc1OC | . | . | . | . | . | 89µM*
CCCCn1cc(C(=O)c2cc(Br)ccc2O)cc(C#N)c1=O | -54% | 16µM* | 0% | 2% | 7 | -2%
Cc1nn(C)cc1C(=O)/C=C/c1ccc([N+](=O)[O-])cc1 | 0%[10 µM] | 10%[9.22 µM] | 4% | 5% | 0 | -4%
O=C(C1=C[C@@H](c2ccccc2)C[C@@H](OCc2ccc(CO)cc2)O1)N1CCN(Cc2ccc3c(c2)OCO3)CC1 | -2%[10 µM] | 16%[9.22 µM] | -6% | -3% | -1 | -4%
O=[N+]([O-])c1ccc(S(=O)(=O)NN=Cc2ccc(Cl)c(Cl)c2)cc1 | . | . | . | . | . | 50µM*
CN1C(=O)N(C)C2=NNC=NC2(O)C1=O (centres undefined) | -21% | . | ? | -1% | -46* | -16%
SMILES | HTT cytoprotect | HTT aggregate | JMJD2E inh | GoLoco inh red | Coupling enz | VDR inhibitor
O=c1[nH]c(C2CCN(S(=O)(=O)/C=C/c3ccccc3)CC2)nc2c1nnn2Cc1ccccc1 | . | . | . | . | 0 | -10%
Cc1nc2c3cc(F)ccc3n(Cc3ccccc3F)c2s1 | -3%[10 µM] | 0% | 0% | -3% | -10 | 50µM*
CC(C)C[C@H](NC(=O)[C@@H]1Cc2ccccc2CN1C(=O)OC(C)(C)C)C(=O)NCC1CCC(C(=O)O)CC1 (some centres undefined) | 12%[10 µM] | 18%[9.22 µM] | 25µM* | 17% | 1 | -22%
COC(=O)C1C(=O)C(C(=O)/C=C/c2ccco2)C(=O)CC1(C)C (centres undefined) | ? | . | 2% | 5% | 0 | 45µM*
COc1cc(C(=O)NCC(c2ccccc2)N(C)C)ccc1OCc1c(C)noc1C (centres undefined) | . | . | . | . | . | 1%
O=C1CCN2C=Nc3cccc4ccc1c2c34 | -17% | ? | ? | -1% | -30* | -16%
Cc1ccc(NC(c2nnc(-c3ccccc3)o2)c2ccccc2F)c(Cl)c1 (centres undefined) | . | . | . | . | . | -6%
O=C(NNC(=O)c1ccc(Oc2ccc(C3SCCS3)cc2)o1)c1ccc(Cl)cc1 | 13%[10 µM] | -5%[9.22 µM] | -7% | 2% | 10 | -12%
O=C(c1cnc(N2CCCCC2)c2ccccc12)N1CCN(c2ccc(Cl)cc2)CC1 | . | . | . | . | . | -6%
Cc1ccc(CNC(=O)c2oc3c(c2C)-c2nn(Cc4ccc(Cl)cc4)cc2CC3)cc1 | . | . | . | . | . | 3%
c1cncc(-c2nnc(-c3cccnc3)nn2)c1 | -123%[10 µM] | ? | ? | -6% | -41* | -50%
O=C(O)COc1cccc2c1CCC=C2CCO/N=C(\c1ccccc1)c1cccnc1 | . | . | . | . | 12 | 50µM*
O=C(NCc1n[nH]c(=S)n1-c1cccc(C(F)(F)F)c1)c1ccco1 | . | . | . | . | 1 | 2%
Cc1ccc(C(=O)CC(=O)c2ccccc2C)c(O)c1 | . | . | . | . | 0 | -5%
Cc1oc(C)c2c(=O)ccc3c(c12)OC(N)=C(C#N)C3c1ccc(F)cc1 (centres undefined) | 11% | 6% | ? | 196% | -43* | -17%
O=C(Cn1cncn1)N/N=C/c1cc([N+](=O)[O-])ccc1O | 26%[10 µM] | 9%[9.22 µM] | 25µM* | 5% | 0 | -16%
O=c1cc(-c2ccccc2O)oc2ccc3ccccc3c12 | -104%[1.9 µM] | . | 2% | 3% | -1 | .
CCC(=O)OC1=CN(Cc2ccccc2)S(=O)(=O)c2ccccc21 | . | . | . | . | . | 4%
O=C1c2c(O)cc(O)cc2O[C@H](c2ccc(O)c(O)c2)C1O (some centres undefined) | . | . | . | . | -2 | -9%
Cc1ccccc1-c1cncnc1N(C)Cc1ccco1 | 4% | . | ? | -17% | -1 | 40µM*
COc1ccccc1CNC(=O)C(=O)Nc1ccc(C(=O)N2CCC(C)CC2)cc1 | . | . | . | . | 4 | 14%
Cn1c(C(=O)N2CCN(c3ncccn3)CC2)cc2c(=O)n(C)c3ccccc3c21 | -7% | 1% | -7% | 2% | -45* | -5%
Cc1cccc(-c2nc3ccccc3c(=O)n2NC(=S)N(C)C)c1 | 9%[10 µM] | 17% | -7% | -17% | 5 | 50µM*
CC1Cc2ccccc2N1c1ncnc2nc[nH]c12 (centres undefined) | 7% | 11µM* | 1% | -4% | -3 | -7%
